Measured values as given in PubChem BioAssay (NCATS).
Values joined by “and” are separate entries in the source; they are usually repeats but may differ in a detail not shown here. Equal entries are not always repeated. Results filed as inconclusive are left out. Active and inactive are the calls of the source. The call rests on the fitted dose curve; in most records, active means well fitted inhibition curve with a large enough effect; inconclusive means small, poorly fitted or top-dose-only effect; inactive means no such curve, though single readings can be large or run the other way.

The compounds below were run against Retinaldehyde dehydrogenase 3 (Homo sapiens) (UniProt P47895) (assay: qHTS for Inhibitors of the Aldehyde Dehydrogenase Family (ALDH1A3) Confirmatory screens (AID 2061311; further: nearly all actives have a fitted effect of over 60% in size; further: potency means the concentration at half of the fitted maximal effect)). Settings: ALDH inhibition qHTS; series mostly up to 46 µM.
In the case of `O=C1c2ccccc2C(=O)c2cc(S(=O)(=O)Nc3cccc4cccnc34)ccc21`, the Potency is reported as 15.9 µM (active). In the case of `C/C(=C\c1ccc2c(c1)OCO2)C1Nc2cccc3cccc(c23)N1`, the Potency is reported as 2.83 µM (active). In the case of `CCC(=O)NC(c1cc(Cl)c2ccccc2c1O)C(C)C` (stereo unspecified), the Potency is reported as 12.7 µM (active). `CC(C)N1CCc2c(sc(NC(=O)c3ccccc3)c2-c2nc3ccccc3s2)C1` was tested, and the Potency was “inactive”. For `CC(C)(C)OC(=O)N[C@@H](Cc1ccc(O[S+](=O)([O-])c2cccnc2)cc1)C(=O)N1CCN(c2ccccc2)CC1`, the Potency was 28.3 µM (active). For `Cc1ccc2nc3sc(C(=O)NCCc4cccnc4)cc3cc2c1`, the Potency was 12.7 µM (active). In the case of `Oc1ccc(/C=C/c2ccccc2)c2cccnc12`, the Potency is reported as 14.2 µM (active). In the case of `Cc1ccc(-c2ccc(=O)n(CC(=O)NCCc3ccccc3)n2)cc1`, the Potency is reported as 0.447 µM (active). `Cc1ccc(S(=O)(=O)Nc2cnccc2C(=O)Nc2ccc(N3CCOCC3)cc2)cc1` was tested, and the Potency was 4 µM (active). For `Oc1ccc(COCc2ccc(F)cc2)c2cccnc12`, the Potency was 10.1 µM (active). For `COc1ccc(CNc2ccc(N3CCN(C(C)=O)CC3)cc2)cc1OC`, the Potency was 12.7 µM (active). In the case of `CNC(=O)c1ccccc1Nc1cc(Nc2ccc(N3CCOCC3)cc2OC)ncc1C(F)(F)F`, the Potency is reported as 3.57 µM (active). `Cc1ccc(S(=O)(=O)Nc2cccc3ccc[n+](C)c23)cc1` was tested, and the Potency was 10.1 µM (active). For `CC(=O)c1ccc(N2CCN(S(=O)(=O)c3cc4c(cc3Cl)NC(=O)C4)CC2)cc1`, the Potency was 3.55 µM (active). `CN(C)c1cnc2c(O)ccc(C(=O)O)c2c1` was tested, and the Potency was 8.96 µM (active). `CC(=O)NC(c1cc(Cl)c2ccccc2c1O)C(C)C` (stereo unspecified) was tested, and the Potency was 8.96 µM (active). `O=[N+]([O-])c1ccccc1S(=O)(=O)Nc1cccc2cccnc12` was tested, and the Potency was 12.7 µM (active). `CO[C@H]1c2cc(C(C)C)c(O)c(O)c2[C@@]23CCCC(C)(C)C2[C@@H]1OC3=O` (stereo partly specified) was tested, and the Potency was 6.97 µM (active). With `COc1cncc(NC(=O)c2cccs2)c1` the Potency was 11.3 µM (active). With `CC(=O)c1ccc(N2CCN(S(=O)(=O)c3ccc4c(c3)C(Cl)(Cl)C(=O)N4)CC2)cc1` the Potency was 2.82 µM (active) and 1.12 µM (active). For `c1csc(CNc2ccc(N3CCCCC3)cc2)c1`, the Potency was 20.1 µM (active).

The compounds below were run against Retinal dehydrogenase 2 (Homo sapiens) (UniProt O94788) (assay: qHTS for Inhibitors of the Aldehyde Dehydrogenase Family (ALDH1A2) Confirmation screens (AID 2061314; further: potency means the concentration at half of the fitted maximal effect; nearly all actives have a fitted effect of over 65% in size)). Settings: ALDH1A2 enzyme inhibition qHTS confirmation; series mostly up to 45.9 µM.
In the case of `CCC(=O)NC(c1cc(Cl)c2ccccc2c1O)C(C)C` (stereo unspecified), the Potency is reported as 28.3 µM (active). `CC(C)(C)OC(=O)N[C@@H](Cc1ccc(O[S+](=O)([O-])c2cccnc2)cc1)C(=O)N1CCN(c2ccccc2)CC1` was tested, and the Potency was 15.9 µM (active). In the case of `Cc1ccc(-c2ccc(=O)n(CC(=O)NCCc3ccccc3)n2)cc1`, the Potency is reported as 11.2 µM (active). With `Cc1ccc(S(=O)(=O)Nc2cnccc2C(=O)Nc2ccc(N3CCOCC3)cc2)cc1` the Potency was 6.34 µM (active). In the case of `COc1ccc(CNc2ccc(N3CCN(C(C)=O)CC3)cc2)cc1OC`, the Potency is reported as 12.7 µM (active). In the case of `Cc1ccc(S(=O)(=O)Nc2cccc3ccc[n+](C)c23)cc1`, the Potency is reported as 25.2 µM (active). `CN(C)c1cnc2c(O)ccc(C(=O)O)c2c1` was tested, and the Potency was 5.04 µM (active). `CC(=O)NC(c1cc(Cl)c2ccccc2c1O)C(C)C` (stereo unspecified) was tested, and the Potency was 20.1 µM (active). In the case of `O=[N+]([O-])c1ccccc1S(=O)(=O)Nc1cccc2cccnc12`, the Potency is reported as 0.712 µM (active). In the case of `CO[C@H]1c2cc(C(C)C)c(O)c(O)c2[C@@]23CCCC(C)(C)C2[C@@H]1OC3=O` (stereo partly specified), the Potency is reported as 6.97 µM (active). With `CC(=O)c1ccc(N2CCN(S(=O)(=O)c3ccc4c(c3)C(Cl)(Cl)C(=O)N4)CC2)cc1` the Potency was 6.34 µM (active).

What follows are compounds tested against Retinaldehyde dehydrogenase 3 (Homo sapiens) (UniProt P47895) (assay: qHTS for Inhibitors of the Aldehyde Dehydrogenase Family (ALDH1A3) Primary screen (AID 2061315)). Settings: ALDH inhibition qHTS; series mostly up to 56 µM.
With `CC(C)(C)OC(=O)N[C@@H](Cc1ccc(O[S+](=O)([O-])c2cccnc2)cc1)C(=O)N1CCN(c2ccccc2)CC1` the Potency was “inactive”. `Cc1ccc(-c2ccc(=O)n(CC(=O)NCCc3ccccc3)n2)cc1` was tested, and the Potency was “inactive”. In the case of `Cc1ccc(S(=O)(=O)Nc2cccc3ccc[n+](C)c23)cc1`, the Potency is reported as “inactive”. With `CN(C)c1cnc2c(O)ccc(C(=O)O)c2c1` the Potency was “inactive”.
